# Test results as given in PubChem BioAssay (NCI).
# Several values for one entry are separate records, joined by “and”; a condition that tells them apart may be missing. Equal values may be shown once. The panel holds about 83,000 compounds, 20% with a hit somewhere; the sample as a whole holds those more often.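 Compound tested at a single concentration for 48 hours in 96-well plates; a percent growth value below 10 was scored as active.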 Activity calls are given as the source filed them.
# System: MDA-MB-468 breast
# Experiment: NCI-60 one-dose screen, 48 h (100 = growth as untreated, 0 = no growth, -100 = all killed)
# Conditions: 10 µM unless noted
row,Compound,growth
1,O=C1Nc2cc(Cl)ccc2/C1=C\c1c(-c2ccc(F)cc2)nc2ccccn12,-7.93% (active)
2,Nc1nc(Cl)cc(=O)n1Cc1ccccc1,97.3% (inactive)
3,COc1cc2nccc(Oc3ccc(NC(=O)C4(C(=O)Nc5ccc(F)cc5)CC4)cc3)c2cc1OC,33.6% (inactive)
4,COC(/C=C/c1ccc([N+](=O)[O-])cc1)OC,73.4% (inactive)
5,C#CCOc1c(OC)cc(C(=O)/C(C)=C/c2cccc(N=[N+]=[N-])c2)cc1OC,24.2% (inactive)
6,c1cc(-c2nnc(SSc3ncnc4nc[nH]c34)o2)ccn1,-9.07% (active)
7,O=C1/C(=C/c2ccc([N+](=O)[O-])cc2)COc2ccc(O)cc21,77.3% (inactive)
8,CCN(CC)CCSCCCNc1c(C)cnc2cc(Cl)ccc12,85.6% (inactive)
9,CN(C)CC(O)c1ccc(/C=C/c2ccc(Cl)cc2)cc1 (stereo not given),-84.4% (active)
10,CCCCCCCCCC(=O)Oc1ccc(/C(=C(/C)Cc2cccc(OC)c2)c2ccc(OCCN(C)C)cc2)cc1,103% (inactive)
11,CS(=O)(=O)OC1CC(n2ccc(=O)[nH]c2=O)OC1COC(c1ccccc1)(c1ccccc1)c1ccccc1 (stereo not given),110% (inactive)
12,CC1CCc2c(sc3nc(SCC(=O)N/N=C/c4ccc(Cl)cc4)n(-c4ccccc4)c(=O)c23)C1 (stereo not given),85.6% (inactive)
13,C[C@@H]1N=C(c2ccc(Br)cc2)Nc2nc3ccccn3c2C1=O,-0.502% (active)
14,COc1cc(N=Cc2sc(Nc3nccs3)nc2O)cc(OC)c1OC,84.8% (inactive)
15,COc1cnc2c(c1)C(=O)c1c-2n(CCCCl)c(=O)c2ccncc12,34.1% (inactive)
16,O=C(NC1CCN(Cc2ccccc2)CC1)c1cc(-c2cccnc2)nc2ccc(Cl)cc12,54.7% (inactive)
17,COc1ccc2c(c1)c(-c1noc(-c3cn(C)c4ncc(F)cc34)n1)cn2C,73.5% (inactive)
18,CS(=O)(=O)c1nsc(N)n1,109% (inactive)
19,Nc1ccccc1Nc1ccccc1,120% (inactive) and 118% (inactive)
20,COc1c(B(O)O)cccc1-c1nc2ccc3[nH]ncc3c2c2c1CCCC2,34% (inactive)

row,Compound,growth
1,C=C(C(=O)c1ccccc1)C(NC(C)(C)C)c1ccccc1 (stereo not given),-37.3% (active)
2,N#Cc1c(-c2ccccc2)cc(-c2ccccc2)n(CCCCC(=O)O)c1=O,89.1% (inactive)
3,O=C(c1nc2ccccc2[nH]1)C1C(c2cccc([N+](=O)[O-])c2)C2CC3CCCCC3N2[C@@]12C(=O)Nc1cc(Cl)ccc12 (stereo not given in full),1.53% (active)
4,NC(N)=Nc1ccc(Oc2cccc(Nc3ccc(Br)c(C(F)(F)F)c3)c2)cc1,-10.6% (active)
5,O=C(Nc1cccc(Cl)c1)Nc1nc2ccc([N+](=O)[O-])cc2o1,-4.51% (active)
6,CCN(CC)c1ccc(CN(CC(=O)c2ccc(Cl)c(Cl)c2)Cc2ccccc2)cc1,91.9% (inactive)
7,Cn1ccnc1C(=O)/C=C/c1ccc(C(=O)Nc2ccc(F)cc2)cc1,14.9% (inactive)
8,Cc1cc(-c2cc(O)ccc2Cl)cc2nnc(Nc3ccc(OCCN4CCCC4)cc3)nc12,-69.4% (active)
9,CNC(=O)c1cc(-c2ccc(NC(=O)Nc3ccc(N4CCOCC4)c(C(F)(F)F)c3)cc2)nc2cccnc12,29% (inactive)
10,Cc1onc(-c2c(F)cccc2Cl)c1-c1ncc(-c2ccc(Br)cc2)o1,28.4% (inactive)
11,CCCCC1COc2cccc3c(SCC(=O)N(C)c4cccc(Cl)c4)cc[n+]1c23 (stereo not given),104% (inactive)
12,COc1ccc(NC(=S)/N=c2\oc3c(OC)cccc3cc2-c2cc3ccccc3[nH]2)cc1,82.1% (inactive)
13,COc1ccc(-c2nc3ccccn3c2/C=C/C(=O)c2cc(OC)c(OC)c(OC)c2)cc1OC,8.94% (active)
14,CCOC(=O)c1c(C)nc2c(c1N)/C(=C/c1cccs1)C(=O)N2c1ccc(OC)cc1,28.2% (inactive)
15,COC(=O)CCC1=C(C)C2=NC1=CC1=NC(=CC3=NC(=Cc4[nH]c(/c(=C(/C)O)c4C)=C2)C(C(C)=O)=C3C)C(C)=C1CCC(=O)OC,108% (inactive)
16,O=C(c1ccc(Nc2nccc(NCCCCNc3ccnc4cc(Cl)ccc34)n2)cc1)N1CCCCC1,-25.3% (active)
17,COc1cc(/C=C2\C=C(c3ccc(F)cc3)N(Cc3ccccc3)C2=O)cc(OC)c1OC,49.9% (inactive)
18,CN(C)CCCOc1c2ccc(Cl)cc2nc2c1oc1ccc(Cl)cc12,-48% (active)
19,C=CCCC(=O)N1C=CC(=O)[C@H](O)[C@@H]1/C=C/c1ccccc1,4.99% [100 µM] (active)
20,COc1ccc2sc3cccc(NCCN(C)C)c3c(=O)c2c1,52.3% (inactive) and -82% (active)
